The text below walks through data of PubChem BioAssay (Tox21).

Structures are written as SMILES. Results filed as inconclusive are left out. The source made the active and inactive calls. Calls follow the shape of the dose curve; as a rule, active = well fitted cell-killing curve with a large enough effect in the repeat runs; inconclusive = weak or mixed curves; inactive = flat fitted curve, though single readings scatter.
% is scaled to controls: 0 for no effect and ±100 for the full control effect; potency is read from the fitted curve at half-maximal effect.

This test is described as follows: qHTS assay to identify small molecule antagonists of the TGF-beta/Smad signaling pathway - cell viability counter screen (AID 1346824). Also: nearly all actives have a fitted effect of over 50% in size. The following applies: SBE-bla HEK293T viability, CellTiter-Glo luminescence; series mostly up to 76.8 µM; viability change, negative = cytotoxic: at the top concentration. From the text: U.S. Tox21 Program National Center for Advancing Translational Sciences [NCATS] NIH Chemical Genomics Center [NCGC] U.S. Environmental Protection Agency [EPA] National Institutes of Environmental Health Sciences [NIEHS] National Toxicology Program [NTP] U.S. Food and Drug Administration [FDA] Tox21 Assay Overview: Transforming growth factor beta (TGF-beta) superfamily consists of a large number of structurally related dimeric proteins that act as hormones or local mediators in regulating a wide range of biological functions. This superfamily includes TGF-betas themselves, the bone morphogenetic proteins (BMPs) and the activins. These ligands induce oligomerization of serine/threonine receptor kinases and phosphorylate the cytoplasmic signaling molecules of Smad protein family. CellSensor SBE-bla HEK 293T cell line (Life Technologies, Carlsbad, CA), responsive to TGF-beta was used to screen Tox21 10K compound library for identification of agonists/antagonists of the Smad signaling pathway. This cell line contains a beta-lactamase reporter gene under control of the Smad binding element (SBE) stably integrated into HEK 293T cells. Also cytotoxicity of the compounds was tested in parallel by measuring the cell viability using CellTiter-Glo assay system in the same wells.
Tox21 Assay Protocol Summary: SBE-bla HEK 293T cells were dispensed at 4,000/well in 5 uL of assay medium into black wall/clear-bottom 1536-well plates using a Multidrop Combi (ThermoFisher Scientific, Waltham, MA) dispenser. After the assay plates were incubated at 37 C and 5% CO2 for an overnight, 23 nL of compounds dissolved in DMSO, positive controls or DMSO only was transferred to the assay plate by a Pintool station (Kalypsys, San Diego, CA). Compound transfer was followed by the addition of 1 uL of 0.25 ng/mL TGF-beta1 or assay buffer using two separate tips of Flying Reagent Dispenser (FRD, Aurora Discovery, San Diego, CA). The assay plates were incubated at 37 C and 5% CO2 for 5 hr. One uL of LiveBLAzer B/G FRET substrate (Life Technologies) was added using a Flying Reagent Dispenser (FRD, Aurora Discovery, San Diego, CA) and the plates were incubated at room temperature for 2 hr. Fluorescence intensity (405 nm excitation, 460 nm and 530 nm emissions) was measured using an Envision plate reader (PerkinElmer, Shelton, CT). For cytotoxicity read, 4 uL of CellTiter-Glo reagent (Promega Corporation, Madison, WI) was added to each well of the assay plates using FRD. After 30 min incubation at room temperature, the luminescence intensity was measured using ViewLux plate reader (PerkinElmer).
Background: Quantitative high-throughput screening tests each substance at several concentrations.
As for `Nc1nc2ccccc2n1Cc1ccc(F)cc1`, the “viability change, negative = cytotoxic” value is -15.4% [at 35.3 µM] (inactive).
Same read-out and setting: as for `OCCN(CCO)c1nc(N2CCCCC2)c2nc(N(CCO)CCO)nc(N3CCCCC3)c2n1`, the figure is -1.91% [at 35.3 µM] (inactive).
The same measure, in the same setting: for `NNC(=O)c1cccc(C(=O)NN)c1` the value was 2.51% (inactive).
On the same count and under the same terms, as for `C[n+]1ccn(Cc2ccccc2)c1`, the figure is 11.2% (inactive).
Regarding `Oc1ccc(Cl)cc1Sc1cc(Cl)ccc1O`, the Potency result was “inactive”.
With `ON=C1CCCC1`, the “viability change, negative = cytotoxic” value was 2.3% (inactive).
The same measure, in the same setting: as for `CCCCCCC[N+](CC)(CC)CCCCc1ccc(Cl)cc1`, the figure is -25.8% [at 35.3 µM] (inactive); as for `CC1=C(C(=O)OC(C)C)C(c2cccc([N+](=O)[O-])c2)C(C(=O)OC2CN(C(c3ccccc3)c3ccccc3)C2)=C(N)N1` (stereo not given), -11.4% [at 35.3 µM] (inactive); as for `CN(C)[C@@H]1C(=O)C(C(N)=O)=C(O)[C@@]2(O)C(=O)C3=C(O)c4c(O)ccc(Cl)c4[C@@H](O)[C@H]3C[C@@H]12`, 0.523% [at 35.3 µM] (inactive).
On the same count and under the same terms, for `N#CC1(c2ccc(F)cc2)CCC(=O)CC1` the value was -1.17% [at 35.3 µM] (inactive).
Same read-out and setting: as for `O=c1[nH]sc2ccccc12`, the figure is -14.6% (inactive).
Turning to `COc1cccc(N)c1`, the “viability change, negative = cytotoxic” value is 4.79% (inactive).
For `CCCC(c1cc(C(C)(C)C)c(O)cc1C)c1cc(C(C)(C)C)c(O)cc1C`, the Potency is 24.8 µM (active).
For the compound `O=C1Cc2cc(CCN3CCN(c4nsc5ccccc45)CC3)c(Cl)cc2N1`, the “viability change, negative = cytotoxic” value was -16.9% [at 35.3 µM] (inactive).
Regarding `CCCCCCCCCCCC[N+](C)(C)CCCCCCCCCCCC`, the Potency was 43.6 µM (active).
For the compound `O=[N+]([O-])c1cc(Cl)c(Cl)c(Cl)c1Cl`, the “viability change, negative = cytotoxic” value is 0.763% (inactive).
For the compound `OC1(c2ccc(Cl)c(C(F)(F)F)c2)CCN(CCCC(c2ccc(F)cc2)c2ccc(F)cc2)CC1`, the Potency was 19 µM (active).
Take `CCC(C)(C)C1CCCCC1OC(C)=O` (stereo not given): the “viability change, negative = cytotoxic” value is -6.43% (inactive).
For `Oc1c(Cl)cc(Cl)c2cccnc12`, the “viability change, negative = cytotoxic” value is 0.609% [at 35.3 µM] (inactive).
On the same count and under the same terms, for `N#CSc1ccc(N)c([N+](=O)[O-])c1` the value was -5.99% (inactive).
Regarding `CC[C@H]1O[C@]2(CC[C@@H]1C)C[C@@H]1C[C@@H](C/C=C(\C)C[C@@H](C)/C=C/C=C3\CO[C@@H]4[C@H](O)C(C)=C[C@@H](C(=O)O1)[C@]34O)O2`, the Potency is 54.5 µM (active).
For the compound `CCCCC(CC)CN=C(N)NC(N)=NCCCCCCN=C(N)NC(N)=NCC(CC)CCCC` (stereo not given), the Potency was 19 µM (active).
Take `Cc1onc(-c2c(Cl)cccc2Cl)c1C(=O)N[C@@H]1C(=O)N2[C@@H]1SC(C)(C)[C@@H]2C(=O)O`: the “viability change, negative = cytotoxic” value is 4.09% [at 35.3 µM] (inactive).
The same measure, in the same setting: for `CC(C)OC(=O)c1cc2c(OCC(O)CNC(C)(C)C)cccc2[nH]1` (stereo not given) the value was 15% [at 35.3 µM] (inactive); for `CN(C)c1ccc(C2(c3ccc(N(C)C)cc3)OC(=O)c3cc(N(C)C)ccc32)cc1`, 7.3% (inactive); for `Clc1ccc(C(Cn2ccnc2)OCc2ccc(Sc3ccccc3)cc2)c(Cl)c1` (stereo not given), -17.6% [at 35.3 µM] (inactive).
Same read-out and setting: as for `CCc1oc2ccccc2c1C(=O)c1cc(Br)c(O)c(Br)c1`, the figure is 1.42% [at 35.3 µM] (inactive); as for `COc1c(C)c2c(c(O)c1C/C=C(\C)CCC(=O)O)C(=O)OC2`, -13.7% [at 35.3 µM] (inactive).
Turning to `O=c1[nH]sc2cc(Cl)ccc12`, the “viability change, negative = cytotoxic” value was -9.4% [at 35.3 µM] (inactive).
The same measure, in the same setting: for `[Cl][Au]([Cl])[Cl]` the value was -15.3% (inactive).
Same read-out and setting: for `Oc1cccc(-c2c3nc(c(-c4cccc(O)c4)c4ccc([nH]4)c(-c4cccc(O)c4)c4nc(c(-c5cccc(O)c5)c5ccc2[nH]5)CC4)C=C3)c1` the value was -9.26% [at 35.3 µM] (inactive); for `CCCCN(CCCC)C(=O)N(CCCC)CCCC`, -3.82% (inactive).
Same read-out and setting: as for `Cc1ccc(-n2nc(C(C)(C)C)cc2NC(=O)Nc2ccc(OCCN3CCOCC3)c3ccccc23)cc1`, the figure is -0.943% [at 35.3 µM] (inactive); as for `CCc1cc(SCc2sc(-c3ccc(C(F)(F)F)cc3)nc2CN2CCN(c3ccc(OC)cc3)CC2)ccc1OCC(=O)O`, -25.2% (inactive); as for `COc1ccc(C(=O)/C(Br)=C\C(=O)O)cc1`, 11.3% (inactive).
`C[n+]1cc2c3c(ccc2c2ccc4cc5c(cc4c21)OCO5)OCO3`: the Potency is 4.65 µM (active).
Regarding `Cc1cccc(N(C)C(=S)Oc2ccc3c(c2)C2CCC3C2)c1` (stereo not given), the “viability change, negative = cytotoxic” value was -16.2% [at 35.3 µM] (inactive).
The same measure, in the same setting: as for `CCC1OCC(COc2ccc(Oc3ccccc3)cc2)O1` (stereo not given), the figure is -20.6% (inactive); as for `NC(=O)CC[C@@H]1NC(=O)[C@H](Cc2ccccc2)NC(=O)[C@H](Cc2ccc(O)cc2)NC(=O)CCSSC[C@@H](C(=O)N2CCC[C@H]2C(=O)N[C@@H](CCCN=C(N)N)C(=O)NCC(N)=O)NC(=O)[C@H](CC(N)=O)NC1=O`, 0.605% [at 35.3 µM] (inactive); as for `Clc1ccc2cc3ccccc3cc2c1`, -1.09% (inactive).
